Sampled rows, rich in hits. Any-hit rate of the full collection: about 19%.
HT1080 IDH1KD tx: kills HT-1080 cells with IDH1 knockdown; 360,000 tested, 2% active; HT-1080 IDH1 knockdown viability, ATP luminescence, 48 h; Potency, µM (highest dose often 46.1 µM), inactives show at the highest dose activity, negative = toxicity, actives largely listed as cytotoxic;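 also: potency is read from the fitted curve at half-maximal effect; 0% = DMSO wells and -100% = cell-free medium wells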
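Knockdown cells (IDH1KD HT-1080) received compounds 2 h after plating at 750 cells/well and were kept 48 h at 37 °C in 5% FBS RPMI. A CellTiter-Glo luminescence read gave % activity for curve fitting.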
IL1B secr inh: inhibitors of inflammasome signaling (IL-1 beta secretion); AID 743279; THP-1 LPS/ATP IL-1B secretion, AlphaLISA, 16 h; active compounds read low; 360,000 tested, 4.7% active; activity change, % at 57.5 µM; in the data active = activity change below about -50%; inconclusive = mostly about -30% to -49%
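Secreted IL-1B measured by AlphaLISA bead assay after 16 h compound exposure of THP-1 cells; compounds (final up to 57.5 uM) added 1 h before LPS (250 ng/mL) and ATP (1.25 mM) stimulation; lower signal means less secretion.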
HT1080-NT tox: kills 2HG-producing HT-1080-NT fibrosarcoma cells. HT-1080-NT fibrosarcoma viability, CellTiter-Glo ATP luminescence, 48 h. Potency, µM (top dose mostly 46.1 µM), without a hit: at the highest dose activity, negative = less viability, actives largely listed as cytotoxic. 360,000 tested, 1.6% active. AID 686970;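 also: NT is the 2HG producing partner of a matched IDH1 knockdown line; potency is read from the fitted curve at half-maximal effect; 0% = DMSO-treated cells and -100% = media-only wells without cells; nearly all actives have a fitted effect of over 55% in size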
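Viability of the 2HG-overproducing fibrosarcoma line after 48 hours of compound exposure at 37 degrees C was determined by luminescence with CellTiter-Glo, and concentration-effect curves were then fitted and categorized.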
DT40 TDP1 no CPT: qHTS for Inhibitors of human tyrosyl-DNA phosphodiesterase 1 (TDP1): qHTS in cells in absence of CPT. AID 686978, 2013. DT40 Tdp1-/- hTDP1 cells, no CPT, ATP luminescence, 48 h. 420,000 tested, 15% active. Potency, µM (titrated, usually from 46.2 µM), for inactives: at the highest dose activity change, negative = growth inhibition, hits mostly inhibitors; also: potency is read from the fitted curve at half-maximal effect; nearly all actives have a fitted effect of over 55% in size
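Growth of hTDP1-complemented DT40 Tdp1-knockout cells is measured by ATP luminescence after at least 48 hr compound exposure at 37 °C, with DMSO substituting for the 20 nM CPT used in the parallel screen.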
uPA generation: inhibitors of cell surface uPA generation; cell surface uPA generation assay, qHTS; Potency, µM (titrated, usually from 38.3 µM), without a hit: top-dose activity change, negative = inhibition, hits mostly inhibitors; 330,000 tested, 0.31% active; AID 540303; active = well fitted inhibition curve with a large enough effect; inconclusive = small, poorly fitted or top-dose-only effect; inactive = no such curve, though single readings can be large or run the other way; tested in mouse RAW 264.7 cells; also: potency is read from the fitted curve at half-maximal effect; nearly all actives have a fitted effect of over 55% in size
DT40 TDP1 CPT: growth inhibition of DT40 Tdp1-/-;hTDP1 cells with camptothecin (screen for TDP1 inhibitors); Potency, µM (series often up to 46.2 µM), for inactives: top-dose activity change, negative = growth inhibition, hits mostly inhibitors; chicken DT40 Tdp1-/-;hTDP1 cells + 20 nM CPT, ATP luminescence, 48 h; 420,000 tested, 12% active; also: potency is read from the fitted curve at half-maximal effect; nearly all actives have a fitted effect of over 55% in size
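Chicken DT40 Tdp1-/- cells complemented with human TDP1, 400 cells/well, exposed to compounds plus 20 nM camptothecin for at least 48 h at 37 C; viability read as ATP content by CellTiter-Glo luminescence.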
Starred values were filed as active, the others as inactive; ! = repeats disagree; [ ] = remark or other dose. Unless noted, calls follow the shape of the dose curve; as a rule, active = well fitted curve in the direction sought with a large enough effect; inconclusive = small, poorly fitted or top-dose-only effect, or another doubt; inactive = no such curve, though single readings can be large; an effect the other way counts as inactive or inconclusive. Unless noted, % is scaled to controls: 0 for no effect and ±100 for the full control effect.

`Cc1cc(-n2c(C)cc(C(=O)CSc3ccc4c(c3)OCCO4)c2C)no1` gave HT1080 IDH1KD tx -9.3%, IL1B secr inh -18.1, HT1080-NT tox -10.0%, DT40 TDP1 no CPT 25.9µM*, uPA generation -0.4% and DT40 TDP1 CPT inconclusive.
Screening Cc1ccc(C(=O)Nc2ccc(SC(F)F)cc2)s1 returned HT1080 IDH1KD tx -16.3%, IL1B secr inh -59.3*, HT1080-NT tox -2.9%, DT40 TDP1 no CPT inconclusive, uPA generation -3.5% and DT40 TDP1 CPT inconclusive.
Screening Cc1ccc(O)c(NC(=O)Cc2ccc3ccccc3c2)c1 returned HT1080 IDH1KD tx -14.0%, IL1B secr inh -65.3*, HT1080-NT tox inconclusive, DT40 TDP1 no CPT 8.3%, uPA generation -10.0% and DT40 TDP1 CPT 4.6%.
`COc1ccc(Cl)cc1-c1cc(C(=O)NCc2cc(C(F)(F)F)cc(C(F)(F)F)c2)[nH]n1` gave HT1080 IDH1KD tx inconclusive, IL1B secr inh 0.0, HT1080-NT tox 20.6µM*, DT40 TDP1 no CPT 14.6µM* and DT40 TDP1 CPT inconclusive.
CCCCOC(=O)c1ccc(NC(=O)C(=O)NCc2ccccn2)cc1 was read as HT1080 IDH1KD tx 3.9%, IL1B secr inh 20.7, HT1080-NT tox -6.7%, DT40 TDP1 no CPT -29.2%, uPA generation -0.6% and DT40 TDP1 CPT -13.8%.
For CCc1ccccc1NC(=O)c1cc(S(=O)(=O)N2CCc3ccccc32)cn1C the results were HT1080 IDH1KD tx -4.0%, IL1B secr inh 16.5, HT1080-NT tox 0.0%, DT40 TDP1 no CPT -26.6%, uPA generation -6.3% and DT40 TDP1 CPT -11.4%.
`CC(=O)Nc1ccc(OCC(=O)N2CCC(Cc3ccccc3)CC2)cc1` gave HT1080 IDH1KD tx -1.0%, IL1B secr inh -52.9*, HT1080-NT tox 0.9%, DT40 TDP1 no CPT -29.9%, uPA generation -8.2% and DT40 TDP1 CPT 4.4%.
`Cc1ccc(/C=C/C(=O)Nc2ccccc2C(N)=O)cc1` gave HT1080 IDH1KD tx -23.4%, IL1B secr inh inconclusive, HT1080-NT tox -17.8%, DT40 TDP1 no CPT inconclusive, uPA generation -13.4% and DT40 TDP1 CPT 20.6µM*.
`Cc1ccc(CNC(=O)c2ccc(N3CCCC3)c(NC(=O)Nc3ccc(F)c(Cl)c3)c2)cc1` gave DT40 TDP1 no CPT -8.5% and DT40 TDP1 CPT -2.3%.
Screening CCOc1ccc(C(=O)c2oc3ccccc3c2NC(=O)c2cc(=O)c3ccc(C)cc3o2)cc1 returned DT40 TDP1 no CPT -15.8% and DT40 TDP1 CPT -3.1%.
COc1cc2c(cc1NC(=O)c1cccc(Br)c1)CCCC2 was read as HT1080 IDH1KD tx -5.8%, IL1B secr inh -0.4, HT1080-NT tox 1.4%, DT40 TDP1 no CPT 16.4µM*, uPA generation -2.9% and DT40 TDP1 CPT inconclusive.
Screening COc1ccccc1Nc1nn2c(=O)c3ccc(C(=O)NC4CCCCC4)cc3nc2s1 returned DT40 TDP1 no CPT 3.66µM* and DT40 TDP1 CPT 2.31µM*.
O=C1CCNCCN1[C@H](CO)c1ccccc1 was read as HT1080 IDH1KD tx 5.8%, IL1B secr inh 12.6, HT1080-NT tox 3.1%, DT40 TDP1 no CPT -3.6%, uPA generation -1.7% and DT40 TDP1 CPT -4.3%.
Screening CSc1ccc(CN(C)Cc2nc3ccccc3c(=O)[nH]2)cc1 returned HT1080 IDH1KD tx -1.4%, IL1B secr inh 3.0, HT1080-NT tox -10.8%, DT40 TDP1 no CPT 14.6µM*, uPA generation 3.6% and DT40 TDP1 CPT inconclusive.
`O=C(Cc1ccccc1)Nc1cccc([N+](=O)[O-])c1` gave HT1080 IDH1KD tx -1.8%, IL1B secr inh -15.2, HT1080-NT tox -3.2%, DT40 TDP1 no CPT 13.7%, uPA generation 13.1% and DT40 TDP1 CPT 4.9%.
COc1ccc(/C=C/C(=O)c2cc3cccc(OC)c3oc2=O)cc1 was read as HT1080 IDH1KD tx -0.3%, IL1B secr inh -18.8, HT1080-NT tox -18.2%, DT40 TDP1 no CPT 23.1µM*, uPA generation -9.8% and DT40 TDP1 CPT inconclusive.
`COc1ccc(OC)c(NC(=O)C2(C)CCN2C(=O)C2(c3ccccc3)CCCC2)c1` (configuration not stated) gave HT1080 IDH1KD tx -13.7%, IL1B secr inh 2.0, HT1080-NT tox -22.6%, DT40 TDP1 no CPT 23.1µM* and DT40 TDP1 CPT inconclusive.
`O=C(O)CCCN=CC1=C(O)CNC1=O` gave HT1080 IDH1KD tx 15.5%, IL1B secr inh -8.3, HT1080-NT tox 18.3%, DT40 TDP1 no CPT -16.1%, uPA generation 0.2% and DT40 TDP1 CPT inconclusive.
For O=S(=O)(c1ccccc1)[C@@]1(c2ccc(Br)cc2)C[C@@H]2ON=C(c3ccccc3)[C@@H]2C1 the results were HT1080 IDH1KD tx 2.1%, IL1B secr inh -20.8, HT1080-NT tox 5.0%, DT40 TDP1 no CPT 11.6µM*, uPA generation 5.7% and DT40 TDP1 CPT inconclusive.
`COC(=O)c1cncc(C)c1` gave HT1080 IDH1KD tx -0.7%, IL1B secr inh -3.0, HT1080-NT tox 6.2%, DT40 TDP1 no CPT -2.0%, uPA generation -4.1% and DT40 TDP1 CPT -3.1%.
NC(=S)N/N=C1\CCOc2ccc(Cl)cc21 was read as HT1080 IDH1KD tx -15.2%, IL1B secr inh inconclusive, HT1080-NT tox -16.5%, DT40 TDP1 no CPT inconclusive, uPA generation -10.2% and DT40 TDP1 CPT 18.4µM*.
CCCCNC(=O)c1ccc(Cn2c(=S)[nH]c3c([nH]c4ccc(OC)cc43)c2=O)cc1 was read as HT1080 IDH1KD tx 18.4µM*, IL1B secr inh 18.0, HT1080-NT tox inconclusive, DT40 TDP1 no CPT inconclusive, uPA generation -0.8% and DT40 TDP1 CPT -14.4%.
`C/C(=N\NC(=O)c1ccc(Br)cc1)C1C(=O)c2ccccc2C1=O` gave HT1080 IDH1KD tx 1µM*, IL1B secr inh 4.6, HT1080-NT tox 2.24µM*, DT40 TDP1 no CPT -26.7%, uPA generation 6.6% and DT40 TDP1 CPT inconclusive.

High-throughput results from PubChem BioAssay.
